Six compounds from PubChem BioAssay can be followed below.

Experiment [1] can be described thus: viability loss in pontine glioma line – cell-based, SU-DIPG-XXV, MIPE5.0, CellTiter-Glo, qHTS, dose response (AID 1347065; cut-off not given, nearly all actives have AC50 up to about 26 µM;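 further: cells exposed to compound for 48 hours before ATP readout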). The conditions noted are these: CellTiter-Glo ATP luminescence. A general note: In ATP-based viability assays light output follows the ATP content of the culture.
Experiment [2] can be described thus: SU-DIPG-VI glioma cell viability, MIPE4.0 library, CellTiter-Glo luminescence, qHTS (AID 1347066; cut-off not given, nearly all actives have AC50 up to about 30 µM;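 further: cells exposed to compound for 48 hours before readout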). The conditions noted are these: CellTiter-Glo ATP luminescence.
Experiment [3] is described as follows: JHH-DIPG-1 glioma cell viability, MIPE5.0 library, CellTiter-Glo luminescence, qHTS (AID 1347067; cut-off not given, nearly all actives have AC50 up to about 26 µM;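 further: cells exposed to compound for 48 hours before readout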). The conditions noted are these: JHH-DIPG-1 glioma viability, CellTiter-Glo ATP luminescence.
A short description of experiment [4]: SU-DIPG-XXV glioma cell viability, MIPE5.0 library, qHTS (AID 1347068; cut-off not given, nearly all actives have IC50 up to about 30 µM;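 on IC50: cells exposed to compound for 48 hours before viability readout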). (In general: qHTS replaces the single test concentration by a dilution series.)
Experiment [5] can be described thus: sensitizers of A549 cells to miR-34 induction, primary screen, imaging, A549 dox-inducible miR-34, nuclei and caspase counts (AID 1347080;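 active means compounds whose cell count with miR-34 switched on is under 0.7 times the count with it off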). The conditions noted are these: A549 miR-34 inducible, Hoechst nuclei count, 48 h.
Experiment [6] is described as follows: modifiers of HSF1 nuclear foci, imaging, Selleck Cancer Library (AID 1347162; in the data active means plate-normalised HSF1 focus index below about 0.46). The conditions noted are these: human cells, at 10 µM; SSMD: measured here: HSF1 foci SSMD mean; cell count: measured here: cell number; plate-normalised HSF1 focus index: stronger effect = lower value.
A short description of experiment [7]: survival rescue of mitochondrial mutant cells in low glucose, primary screen, MELAS cybrids, Rieske KO mouse fibroblasts, CellTiter-Glo (AID 1508586;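 active means mean z-score across replicates of 1.96 or higher in either the MELAS or the Rieske mutant cell line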;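 further: z relative to plate mean and SD of compound and empty wells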).
The nature of experiment [8]: ovarian cancer cell viability with rucaparib, profiling panel, oncology-focused library, rucaparib conditional (AID 1508598). The conditions noted are these: patient-derived ovarian cancer cells, CellTiter-Glo viability, 144 h, stronger effect = lower value.
The target in experiment [9] is NAD(+) hydrolase SARM1 (Homo sapiens) (UniProt Q6SZW1). Put plainly: SARM1 TIR NADase inhibitors, cell lysate, NAD-Glo luminescence (AID 1508614;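 active means compound whose remaining NAD level is above about 45 nM, limit read from the data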). The conditions noted are these: SAM-TIR HEK293T lysate NADase, at 1 µM, stronger effect = higher value.
A short description of experiment [10]: viability rescue of complex I mutant cybrids, primary screen, cell-based, galactose medium, ATP luminescence (AID 1645843;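 active means z-score of at least 1.8 in each of two replicates, scored against plate mean and spread of sample wells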;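 further: positive z means more ATP and so rescue of galactose-driven cybrid death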). The conditions noted are these: complex I mutant cybrid cells, 72 h, stronger effect = higher value.
Experiment [11] has as its target Mitogen-activated protein kinase 7 (Homo sapiens) (UniProt Q13164). The experiment in a line: ERK5 transactivation activators in reporter cells, primary screen, cell-based, HTS (AID 1508626;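 active means luciferase signal above three times the same-plate solvent-only control wells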;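 further: luciferase driven by Gal4-ERK5 fusion binding five Gal4 sites before minimal TATA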). The conditions noted are these: HeLa Gal4-ERK5 transactivation, 18 h, at 5 µM, stronger effect = higher value.
Where [12] appears, read: stronger effect = lower value, cell number ratio, induced over uninduced.
[13] abbreviates: measured here: relative caspase fold change +Dox/-Dox.
Setting [14] is: measured here: total cells with miR-34 induction, stronger effect = lower value.
Setting [15] is: measured here: total cells without miR-34 induction.
Where [16] appears, read: MELAS cybrid survival, CellTiter-Glo 48 h, stronger effect = higher value.
Where [17] appears, read: Rieske KO mouse fibroblast survival, CellTiter-Glo 72 h.

Several values for one entry are separate records, joined by “and”; a condition that tells them apart may be missing. Identical values can stand only once. Results filed as inconclusive are left out. Activity calls are given as the source filed them.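 How the source made its calls, unless noted: active means normalized viability below 100% at a tested concentration; inactive means the rest.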

The term viability denotes a read-out of living cells in per cent, often relative to untreated cells. A word on the AC50: it is the concentration giving half of the maximal activity seen. What is called IC50 is the concentration needed to halve the response being measured.

Chain of NAD(+) hydrolase SARM1 (Homo sapiens) (Q6SZW1 whole entry, looked up): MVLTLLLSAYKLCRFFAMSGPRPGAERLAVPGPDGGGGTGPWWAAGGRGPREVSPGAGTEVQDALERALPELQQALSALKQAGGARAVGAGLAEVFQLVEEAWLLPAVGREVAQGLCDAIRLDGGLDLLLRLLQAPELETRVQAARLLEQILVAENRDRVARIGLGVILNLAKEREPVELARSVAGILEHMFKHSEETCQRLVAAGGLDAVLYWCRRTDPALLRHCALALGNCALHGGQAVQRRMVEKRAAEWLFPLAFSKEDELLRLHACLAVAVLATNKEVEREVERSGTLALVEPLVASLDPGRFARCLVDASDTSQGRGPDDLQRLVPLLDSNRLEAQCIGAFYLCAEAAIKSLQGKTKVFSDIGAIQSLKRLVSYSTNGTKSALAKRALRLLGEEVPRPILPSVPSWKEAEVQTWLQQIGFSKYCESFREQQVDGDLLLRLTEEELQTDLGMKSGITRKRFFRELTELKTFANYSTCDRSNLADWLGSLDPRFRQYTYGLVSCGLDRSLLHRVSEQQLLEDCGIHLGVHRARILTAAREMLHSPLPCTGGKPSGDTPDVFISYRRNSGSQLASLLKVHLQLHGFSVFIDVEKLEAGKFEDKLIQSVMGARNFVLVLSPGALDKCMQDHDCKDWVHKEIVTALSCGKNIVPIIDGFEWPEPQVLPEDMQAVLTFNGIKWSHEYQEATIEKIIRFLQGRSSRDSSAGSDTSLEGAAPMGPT
Chain of Mitogen-activated protein kinase 7 (Homo sapiens) (Q13164 whole entry, looked up, the tested form may be a part): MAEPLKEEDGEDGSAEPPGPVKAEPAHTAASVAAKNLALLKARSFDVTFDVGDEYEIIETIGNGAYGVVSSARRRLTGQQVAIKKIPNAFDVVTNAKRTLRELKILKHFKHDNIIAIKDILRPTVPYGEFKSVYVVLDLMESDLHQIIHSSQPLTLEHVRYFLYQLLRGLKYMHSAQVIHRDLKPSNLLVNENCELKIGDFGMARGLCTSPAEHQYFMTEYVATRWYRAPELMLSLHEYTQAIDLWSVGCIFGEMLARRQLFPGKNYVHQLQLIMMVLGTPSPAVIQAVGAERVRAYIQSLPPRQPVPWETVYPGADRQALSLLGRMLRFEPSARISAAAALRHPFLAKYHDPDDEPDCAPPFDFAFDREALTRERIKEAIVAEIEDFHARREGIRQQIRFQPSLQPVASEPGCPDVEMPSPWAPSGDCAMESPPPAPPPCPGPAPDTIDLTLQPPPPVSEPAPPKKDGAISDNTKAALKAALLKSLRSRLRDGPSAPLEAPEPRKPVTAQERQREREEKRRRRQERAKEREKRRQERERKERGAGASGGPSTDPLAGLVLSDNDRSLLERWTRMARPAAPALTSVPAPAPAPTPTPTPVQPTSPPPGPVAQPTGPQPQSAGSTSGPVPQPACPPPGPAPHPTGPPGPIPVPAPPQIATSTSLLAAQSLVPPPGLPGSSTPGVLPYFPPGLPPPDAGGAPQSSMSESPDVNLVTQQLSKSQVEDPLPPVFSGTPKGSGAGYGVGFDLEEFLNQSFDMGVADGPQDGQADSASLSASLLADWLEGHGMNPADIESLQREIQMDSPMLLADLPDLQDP

Regarding `Cc1nc(-c2ccc(OCC(C)C)c(C#N)c2)sc1C(=O)O`, the outcome in experiment [1], in experiment [2], in experiment [3] and in experiment [4] was inactive. Further, the fold change in experiment [5] (setting [12]) was 0.998 (inactive) and 0.915 (inactive); in experiment [5] (setting [13]) it was 0.915 and 0.811. Further, the cell count in experiment [5] (setting [14]) was 8870 and 7400; in experiment [5] (setting [15]), 8880 and 8080; in experiment [6] it was 6840. This compound returned an SSMD in [6] of 1.2. Also, the plate-normalised HSF1 focus index in experiment [6] was 1.06 (inactive). Also, the z-score in experiment [7] (setting [16]) was 0.976 (inactive); in [7] (setting [17]) it was 0.13. Also, the viability was 118% (inactive) in experiment [8] (at 0.000305 µM, OCI-C5x cells, with rucaparib 10 µM, 100% = cells with rucaparib alone); 111% (inactive) in experiment [8] (at 0.000305 µM, OCI-C5x cells, without rucaparib); 91.2% (active) in experiment [8] (at 0.000305 µM, OCI-P5x cells, with rucaparib 20 µM, 100% = cells with rucaparib alone); 99.9% (active) in experiment [8] (at 0.000305 µM, OCI-P5x cells, without rucaparib); 115% (inactive) in experiment [8] (at 0.00122 µM, OCI-C5x cells, with rucaparib 10 µM, 100% = cells with rucaparib alone); 122% (inactive) in experiment [8] (at 0.00122 µM, OCI-C5x cells, without rucaparib). For the same compound, the viability in experiment [8] (at 0.00122 µM, OCI-P5x cells, with rucaparib 20 µM, 100% = cells with rucaparib alone) is 102% (inactive); in experiment [8] (at 0.00122 µM, OCI-P5x cells, without rucaparib), 99.6% (active); in experiment [8] (at 0.00488 µM, OCI-C5x cells, with rucaparib 10 µM, 100% = cells with rucaparib alone), 112% (inactive); in experiment [8] (at 0.00488 µM, OCI-C5x cells, without rucaparib), 109% (inactive); in experiment [8] (at 0.00488 µM, OCI-P5x cells, with rucaparib 20 µM, 100% = cells with rucaparib alone) it was 109% (inactive); in experiment [8] (at 0.00488 µM, OCI-P5x cells, without rucaparib), 100% (inactive). Also, the viability in experiment [8] (at 0.0195 µM, OCI-C5x cells, with rucaparib 10 µM, 100% = cells with rucaparib alone) was 111% (inactive); in [8] (at 0.0195 µM, OCI-C5x cells, without rucaparib) it was 110% (inactive); in experiment [8] (at 0.0195 µM, OCI-P5x cells, with rucaparib 20 µM, 100% = cells with rucaparib alone) it was 105% (inactive); in [8] (at 0.0195 µM, OCI-P5x cells, without rucaparib) it was 104% (inactive); in experiment [8] (at 0.0781 µM, OCI-C5x cells, with rucaparib 10 µM, 100% = cells with rucaparib alone), 109% (inactive); in experiment [8] (at 0.0781 µM, OCI-C5x cells, without rucaparib), 112% (inactive). Besides, the viability in experiment [8] (at 0.0781 µM, OCI-P5x cells, with rucaparib 20 µM, 100% = cells with rucaparib alone) was 104% (inactive); in experiment [8] (at 0.0781 µM, OCI-P5x cells, without rucaparib), 108% (inactive); in experiment [8] (at 0.313 µM, OCI-C5x cells, with rucaparib 10 µM, 100% = cells with rucaparib alone), 110% (inactive); in [8] (at 0.313 µM, OCI-C5x cells, without rucaparib), 109% (inactive); in experiment [8] (at 0.313 µM, OCI-P5x cells, with rucaparib 20 µM, 100% = cells with rucaparib alone) it was 97.1% (active); in experiment [8] (at 0.313 µM, OCI-P5x cells, without rucaparib), 109% (inactive). Further, the viability in experiment [8] (at 1.25 µM, OCI-C5x cells, with rucaparib 10 µM, 100% = cells with rucaparib alone) is 108% (inactive); in [8] (at 1.25 µM, OCI-C5x cells, without rucaparib), 118% (inactive); in experiment [8] (at 1.25 µM, OCI-P5x cells, with rucaparib 20 µM, 100% = cells with rucaparib alone) it was 102% (inactive); in experiment [8] (at 1.25 µM, OCI-P5x cells, without rucaparib) it was 109% (inactive); in experiment [8] (at 5 µM, OCI-C5x cells, with rucaparib 10 µM, 100% = cells with rucaparib alone), 118% (inactive); in experiment [8] (at 5 µM, OCI-C5x cells, without rucaparib), 134% (inactive). For the same compound, the viability was 103% (inactive) in experiment [8] (at 5 µM, OCI-P5x cells, with rucaparib 20 µM, 100% = cells with rucaparib alone) and 108% (inactive) in [8] (at 5 µM, OCI-P5x cells, without rucaparib). Moreover, the remaining NAD in [9] was 10 nM (inactive).
As to `Cc1cnc(C(=O)O)c[n+]1[O-]`, the call in [1], in experiment [2], in [3] and in experiment [4] was inactive. The fold change was 0.836 (inactive) and 0.829 (inactive) in [5] (setting [12]); 0.776 and 1.63 in experiment [5] (setting [13]). In addition, the cell count in experiment [5] (setting [14]) was 6980 and 9220; in experiment [5] (setting [15]), 8340 and 11100. Also, the z-score in [7] (setting [16]) is 0.0931 (inactive) and 0.196 (inactive) and -0.0621 (inactive); in [7] (setting [17]), -1.45 and -0.0767 and -0.000299; in [10] it was 0.95 (inactive). Besides, the remaining NAD in experiment [9] was 10 nM (inactive).
As for `COc1ccnc(CS(=O)c2nc3ccc(OC(F)F)cc3[nH]2)c1OC` (configuration not stated), the outcome in experiment [1], in [2], in experiment [3] and in [4] was inactive. For the same compound, the fold change in experiment [5] (setting [12]) is 0.948 (inactive) and 0.839 (inactive); in [5] (setting [13]) it was 4.32 and 0.927. Also, the cell count in experiment [5] (setting [14]) is 12000 and 8980; in experiment [5] (setting [15]), 12600 and 10700. Besides, the z-score in experiment [7] (setting [16]) is 0.74 (inactive); in experiment [7] (setting [17]), -0.32; in [10], 1.18 (inactive). The remaining NAD in experiment [9] was 10 nM (inactive). Moreover, the luciferase signal in experiment [11] is 56 AU (inactive).
As for `CC1=C(C)C(=O)C(C(CCCCCC(=O)O)c2ccccc2)=C(C)C1=O` (configuration not stated), the result in experiment [1], in experiment [2], in experiment [3] and in experiment [4] was inactive. Moreover, the fold change in experiment [5] (setting [12]) was 0.907 (inactive); in experiment [5] (setting [13]), 0.844. The cell count amounted to 9450 in [5] (setting [14]) and 10400 in [5] (setting [15]). Further, the remaining NAD in [9] was 10 nM (inactive).
Take `CN(C)c1ccc2nc3ccc(=[N+](C)C)cc-3sc2c1`: the concentration at half-maximal activity (AC50) in experiment [1] was 5.9 µM (active); in experiment [2], 2.35 µM (active); in experiment [3], 10.5 µM (active). Besides, the IC50 in experiment [4] was 9.34 µM (active). For the same compound, the values for the fold change in experiment [5] (setting [12]) and in experiment [5] (setting [13]) were 0.946 (inactive) and 1.47, respectively. In addition, the cell count in [5] (setting [14]) is 3100; in [5] (setting [15]) it was 3280. The remaining NAD in experiment [9] is 10 nM (inactive). In experiment [11], the luciferase signal was 80 AU (inactive).
Turning to `CCOc1cc(CC(=O)N[C@@H](CC(C)C)c2ccccc2N2CCCCC2)ccc1C(=O)O`, the compound was classed as inactive in experiment [1], in experiment [2], in experiment [3] and in experiment [4]. Also, the fold change was 0.924 (inactive) and 0.888 (inactive) and 0.976 (inactive) in [5] (setting [12]); 0.881 and 1.49 and 4.38 in [5] (setting [13]). Also, the cell count is 8510 and 8490 and 12000 in experiment [5] (setting [14]); 9210 and 9560 and 12300 in [5] (setting [15]). Further, the results for the z-score in experiment [7] (setting [16]), in experiment [7] (setting [17]) and in [10] were -0.407 (inactive), 0.416 and 3.92 (active), respectively. Further, the remaining NAD in [9] is 10 nM (inactive).
